According to PubChem BioAssay:
Values without a mark were called inactive. The rule behind the calls is not given here.

biological target: Pantothenate synthetase (Mycobacterium tuberculosis (strain ATCC 25618 / H37Rv)) (UniProt P9WIL5); experiment: Coupled enzyme confirmation of inhibitors against recombinant Mtb PanC (AID 375); settings: coupled enzyme assay; at 10 µM, hits give high values;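 note: 0% = full reaction with vehicle and 100% = no enzyme background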
Sequence (P9WIL5 whole entry, looked up): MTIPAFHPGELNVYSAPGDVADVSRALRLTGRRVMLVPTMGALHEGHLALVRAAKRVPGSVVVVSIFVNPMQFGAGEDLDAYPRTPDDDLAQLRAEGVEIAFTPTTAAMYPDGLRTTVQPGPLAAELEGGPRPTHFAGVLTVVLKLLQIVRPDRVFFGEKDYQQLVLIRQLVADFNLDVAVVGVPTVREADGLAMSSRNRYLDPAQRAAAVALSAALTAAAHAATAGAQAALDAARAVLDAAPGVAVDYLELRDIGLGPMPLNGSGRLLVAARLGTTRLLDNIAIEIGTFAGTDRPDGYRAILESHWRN

Question: For `CC(C)(C)Nc1nc(NC(C)(C)C)nc(-n2ccnc2)n1`, which inhibition is on record?
Answer: The inhibition was 0%.

Question: With `COc1ccccc1Oc1ccc(S(=O)(=O)N2CCOCC2)cc1S(=O)(=O)N1CCOCC1` as the compound, how does the inhibition read?
Answer: Its inhibition is 0%.

Question: Which inhibition does the source give for `OCc1nc2ccccc2n1CC(O)Cn1ccc2ccccc21` (stereo not given) here?
Answer: Its inhibition is 1%.

Question: `CC(C)CN(CC(C)C)C(=O)C12CCC(C)(C(=O)C1)C2(C)C` (stereo not given) was tested. Which inhibition did it give?
Answer: Its inhibition is 3%.

Question: For `Cc1ccc(C)c(N2CCN(C(=O)C3CCN(S(=O)(=O)c4c(C)noc4C)CC3)CC2)c1`, which inhibition is on record?
Answer: Its inhibition is 4%.

Question: `CCN1CCN(c2cc3c(cc2F)c(=O)c(C(=O)O)cn3C2CC2)CC1` was tested. Which inhibition did it give?
Answer: Its inhibition is 0%.

Question: For `Cc1oc(-c2ccccc2F)nc1CS(=O)(=O)CC(=O)N1CCCCCC1`, which inhibition is on record?
Answer: Its inhibition is 1%.

Question: With `COc1ccc(CCn2c(N)c(C#N)c3nc4ccccc4nc32)cc1OC` as the compound, how does the inhibition read?
Answer: The inhibition was 0%.

Question: For `Nc1c(S(=O)(=O)c2cccs2)c2nc3ccccc3nc2n1CC1CCCO1` (stereo not given), which inhibition is on record?
Answer: The inhibition was 0%.

Question: Which inhibition does the source give for `C=CCN1C(=O)C2(/C(=C(\O)c3ccc4c(c3)OCCO4)C(=O)C(=O)N2CCCOC)c2ccccc21` (stereo not given) here?
Answer: Its inhibition is 0%.

Question: With `CCOC(=O)c1c(NC(=O)OC)sc(C(=O)N(C)C)c1C` as the compound, how does the inhibition read?
Answer: The inhibition was 1%.

Question: For `CCOC(=O)[C@H](CCc1ccccc1)N[C@@H](C)C(=O)N1CCC[C@H]1C(=O)O`, which inhibition is on record?
Answer: Its inhibition is 0%.

Question: `CN(C)CCCN1C(=O)c2oc3ccc(Cl)cc3c(=O)c2C1c1cccnc1` (stereo not given) was tested. Which inhibition did it give?
Answer: The inhibition was 0%.

Question: `C/C=C/CSc1nc2c(c(=O)[nH]c(=O)n2C)n1Cc1ccc(C)cc1` was tested. Which inhibition did it give?
Answer: Its inhibition is 4%.

Question: `Cc1cc(Nc2ccc(N3CCC(C)CC3)cc2)n2ncnc2n1` was tested. Which inhibition did it give?
Answer: The inhibition was 0%.

Question: Which inhibition does the source give for `Cc1nc2ccccc2cc1C(=O)NCc1ccco1` here?
Answer: Its inhibition is 0%.

Question: With `Cc1ccccc1N1OC2C(=O)N(c3ccc(F)cc3)C(=O)C2C1c1ccccn1` (stereo not given) as the compound, how does the inhibition read?
Answer: Its inhibition is 3%.

Question: How did the inhibition turn out when `CCOC(=O)Cc1csc(NC(=O)c2cccc(OC)c2)n1` was run?
Answer: The inhibition was 0%.

Question: How did the inhibition turn out when `C[C@@H]1C[C@H](O)c2cc(Cl)ccc2N1` was run?
Answer: The inhibition was 8%.

Question: With `COCCOC(=O)c1[nH]c2c(c1C)C(=O)CC(c1ccc(N(C)C)cc1)C2` (stereo not given) as the compound, how does the inhibition read?
Answer: Its inhibition is 0%.

Question: `Cc1cc(C(=O)N2CCN(C(c3ccccc3)c3ccccc3)CC2)no1` was tested. Which inhibition did it give?
Answer: The inhibition was 3%.

Question: Which inhibition does the source give for `CC(C)(C)c1ccc(O)c(N)c1` here?
Answer: Its inhibition is 2%.

Question: For `CC1CN(c2nc3ccccc3nc2C(C#N)C(=O)NCc2ccc3c(c2)OCO3)CC(C)O1` (stereo not given), which inhibition is on record?
Answer: Its inhibition is 0%.

Question: `CCN1C(=O)C2(C(C#N)=C(N)Oc3n[nH]c(C(C)C)c32)c2ccccc21` (stereo not given) was tested. Which inhibition did it give?
Answer: Its inhibition is 1%.

Question: Which inhibition does the source give for `Cc1cccc(NC(=O)c2ccc(S(=O)(=O)N(C)C)cc2)n1` here?
Answer: Its inhibition is 0%.

Question: `FC(F)(F)c1nnc2sc(-c3cccs3)nn12` was tested. Which inhibition did it give?
Answer: The inhibition was 4%.

Question: For `Oc1ccc2ccccc2c1CN1CCN(c2ccccc2F)CC1`, which inhibition is on record?
Answer: Its inhibition is 1%.

Question: For `CCCCc1c(O)nc(N2CCN(Cc3ccccc3)CC2)[nH]c1=O`, which inhibition is on record?
Answer: The inhibition was 7%.

Question: With `CC(C)n1c(CN2CCN(C)CC2)nc2c1c(=O)n(C)c(=O)n2C` as the compound, how does the inhibition read?
Answer: Its inhibition is 0%.

Question: Which inhibition does the source give for `CCOC(=O)C1CCN(C(=O)COc2ccc(Cl)cc2Cl)CC1` here?
Answer: Its inhibition is 0%.

Question: Which inhibition does the source give for `CC(C)N1C(=O)C2C(C(=O)NC3CCCCC3)C3C=CC2(O3)C1C(=O)NC1CCCC1` (stereo not given) here?
Answer: Its inhibition is 0%.

Question: Which inhibition does the source give for `Cn1cccc1-c1cc(C(=O)O)[nH]n1` here?
Answer: Its inhibition is 0%.

Question: `Cc1oc2c(CN3CCOCC3)c(O)ccc2c(=O)c1-c1ccc(Br)cc1` was tested. Which inhibition did it give?
Answer: The inhibition was 0%.

Question: Which inhibition does the source give for `COc1ccc(CC(=O)NCc2nnc(SCC(=O)Nc3nccs3)n2-c2ccccc2)cc1` here?
Answer: The inhibition was 0%.

Question: For `COc1cccc(Cn2c(-c3nonc3N)nc3ccccc32)c1`, which inhibition is on record?
Answer: The inhibition was 0%.

Question: With `N#Cc1c(-c2ccccc2)nc(SCc2nc(N)nc(N3CCCCC3)n2)[nH]c1=O` as the compound, how does the inhibition read?
Answer: Its inhibition is 9%.

Question: Which inhibition does the source give for `O=C(Nc1cccnc1N1CCOCC1)c1ccco1` here?
Answer: The inhibition was 10%.

Question: For `CCOC(=O)c1[nH]c2ccc(C)cc2c1N=C(C)N(C)C`, which inhibition is on record?
Answer: The inhibition was 11%.

Question: `S=c1nc(C2CC2)[nH]c2ccccc12` was tested. Which inhibition did it give?
Answer: The inhibition was 0%.

Question: Which inhibition does the source give for `COc1cccc(CNc2nc3nc(C)c(Cl)c(C)n3n2)c1` here?
Answer: The inhibition was 12%.
